Screens (PubChem)
BLM inh: Bloom syndrome helicase (human) inhibition. P54132. 0.2% of 350,000 active. AID 2528. recombinant BLM DNA unwinding, fluorescence dequenching. Potency, µM (top dose mostly 56.1 µM), for the others: at the highest dose activity change, negative = inhibition, hits mostly inhibitors;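 also: plate controls were vehicle for no effect and no enzyme for full effect; nearly all actives have a fitted effect of over 35% in size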
L3MBTL1 inh: inhibitors of human L3MBTL1 | AlphaScreen L3MBTL1–H3K9me1 peptide binding | Potency, µM (top dose mostly 57.1 µM), inactives show top-dose activity, negative = inhibition, hits mostly inhibitors | Q9Y468 | 0.66% of 230,000 active; also: nearly all actives have a fitted effect of over 60% in size
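First, the protein-peptide complex forms for 30 min at room temperature (L3MBTL1 50 nM, biotinylated H3K9me1 peptide 75 nM). Next, compounds are pin-transferred and incubated 30 min. Finally, AlphaScreen beads are added and read after 30 min.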
APE1 inh: blocks human APE1 abasic DNA cleavage; 0.35% of 350,000 active; Potency, µM (highest dose often 65.8 µM), for inactives: top-dose activity change, negative = inhibition, usual class: inhibitors; recombinant APE1, TAMRA/BHQ-2 abasic DNA cleavage fluorescence; P27695;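 also: plate controls were vehicle for no effect and reference inhibitor for full effect; nearly all actives have a fitted effect of over 55% in size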
Target sequence (P27695 whole entry, looked up): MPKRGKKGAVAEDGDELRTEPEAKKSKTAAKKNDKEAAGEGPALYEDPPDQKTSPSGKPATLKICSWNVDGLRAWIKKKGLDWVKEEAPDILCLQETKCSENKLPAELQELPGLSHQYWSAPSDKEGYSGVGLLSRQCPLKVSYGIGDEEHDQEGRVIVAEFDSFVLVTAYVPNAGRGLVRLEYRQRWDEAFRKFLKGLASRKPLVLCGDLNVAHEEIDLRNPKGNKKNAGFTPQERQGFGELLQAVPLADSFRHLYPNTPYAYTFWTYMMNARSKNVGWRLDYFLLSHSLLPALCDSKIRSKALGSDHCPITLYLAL
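Readout is kinetic fluorescence (ex 525, em 598 nm) from cleavage of 50 nM TAMRA/BHQ-2 THF abasic duplex by 0.75 nM APE1, compound added 15 min beforehand at RT.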
RECQ1 helicase: blocks DNA unwinding by human RECQ1; P46063; RECQ1 DNA unwinding, red fluorescence kinetic read; Potency, µM (top dose mostly 57.3 µM), inactives show top-dose activity, negative = inhibition, most hits filed as inhibitors; 0.54% of 240,000 active;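 also: plate controls were vehicle for no effect and no enzyme for full effect; nearly all actives have a fitted effect of over 30% in size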
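50 nM RECQ1T1 preincubated 15 min with compound in Tris pH 8.0 buffer with MgCl2, DTT, Tween-20 and 2.5 ug/ml poly(dI-dC); started with 200 nM TAMRA/BHQ-2 forked duplex and 2 mM ATP. Unwinding read as fluorescence (525/598 nm), two reads 2 h apart.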
Starred values were filed as active, the others as inactive; i = inactive; ? = inconclusive; · = no result given; ! = not confirmed by another sample; [ ] = remark or other dose. Only some compounds are listed: those with a hit (about 0.78% of all), similar ones and a draw of the others. Calls follow the shape of the dose curve; as a rule, active = well fitted curve in the direction sought with a large enough effect; inconclusive = small, poorly fitted or top-dose-only effect, or another doubt; inactive = no such curve, though single readings can be large; an effect the other way counts as inactive or inconclusive. Unless noted, % is scaled to controls: 0 for no effect and ±100 for the full control effect; potency is read from the fitted curve at half-maximal effect.

SMILES | BLM inh | L3MBTL1 inh | APE1 inh | RECQ1 helicase
O=C(O)c1ccccc1N/N=C/c1c(Sc2nnnn2-c2ccccc2)nc2ccccn2c1=O | -22% | -4% | 35µM* | ?
CCN(CC)c1ccc(N=Cc2ccccc2[N+](=O)[O-])cc1 | -9% | 28µM* | -1% | -10%
COc1cc2cc(Oc3ccc4ccc(=O)oc4c3)c(=O)oc2cc1O[C@@H]1O[C@H](CO)[C@@H](O)[C@H](O)[C@H]1O | · | 32µM* | -39% | ·
Cc1cccc(-n2c(=O)c(C#N)cc3c(=O)n4ccccc4nc32)c1 | -11% | · | 5% | 4%
Cc1[nH]c(=O)[nH]c1C(=O)CCCCC(=O)OCC(=O)Nc1ccccn1 | 2% | 0.71µM* | 0% | 0%
Nc1ccc2oc(=O)ccc2c1I | 2% | · | 3% | -13%
Cc1cc(C)c(C)c(S(=O)(=O)N[C@@H](C)C(=O)OCc2cc(=O)n3cc(Br)ccc3n2)c1C | -25% | 13µM* | -2% | 24%
O=C(O)c1ccc2c(c1)C(=O)/C(=C\c1ccco1)C2=O | 140% | 3.2µM* | 7.9µM* | ?
CC(C)(C)OC(=O)C[C@@H]1C/C=C\C[C@@H](CC(=O)N(CCO)Cc2ccccc2)C(=O)N[C@H](C(C)(C)C)COC1=O | · | -5% | 12µM* | ·
COc1ccc(S(=O)(=O)n2nc(-c3ccco3)nc2NCc2ccc(C(C)C)cc2)cc1 | -11% | · | · | ·
Fc1c(F)c(F)c(/C=N/NC(=S)Nc2cccnc2)c(F)c1F | -16% | -15% | -1% | i
Cc1c(C(=O)NCc2ccc(OC(C)C)cc2)sc2ncnc(N(C)C3CCCCC3)c12 | -8% | · | · | ·
Cc1cccc(NC(=O)CNC(=O)CSc2ncccn2)c1C | · | 4% | 37% | ·
CCCCCC(=O)Cc1cc(O)cc2c1C(=O)Oc1cc(O)c(C(=O)O)c(CCCCC)c1O2 | ? | · | 6% | 16µM*
CCC1C/C(=C/c2ccco2)C(=O)/C(=C/c2ccco2)C1 (configuration not stated) | -19% | 32µM* | ? | ?
CCCn1c(=O)c2sccc2n2c(CCCC(=O)Nc3ccc(C)c(F)c3)nnc12 | 0% | · | · | ·
COc1ccc(Cl)cc1NC(=O)Cn1cc(S(=O)(=O)Cc2cccc(Cl)c2)c2ccccc21 | -9% | · | · | ·
CCOC(=O)N1CCc2c(sc3c2c(=O)n(CCc2ccccc2)c(=O)n3Cc2ccc(C)cc2C)C1 | -4% | · | · | ·
CN1C2CCC1/C(=C/c1cccn1C)C(=O)/C2=C\c1cccn1C | -10% | 4.5µM* | -3% | -8%
O=C(Cc1cccs1)OCC(=O)c1ccco1 | 0% | ? | 28µM* | -21%
COc1cccc(C(c2sc3nc(-c4ccco4)nn3c2O)N2CCC(C)CC2)c1 (configuration not stated) | -1% | · | · | ·
O=C(O)CCCCCNC(=O)CSc1nnc(-c2ccc([S+](=O)([O-])N3CCCC3)cc2)n1-c1ccccc1 | · | · | 43% | ·
COc1cc(NC(=O)c2ccc(-n3cnc4cccnc43)cc2)cc(OC)c1 | -2% | · | · | ·
CCCCC[C@H](O)/C=C/C1=C(CCCCCCC(=O)O)C(=O)CC1 | 29% | ? | -9% | 10µM*!
O=C(O)C1Nc2c(Cl)cc(Cl)cc2C2C=CCC12 (configuration not stated) | ? | 3.5µM* | 13µM* | ·
SMILES | BLM inh | L3MBTL1 inh | APE1 inh | RECQ1 helicase
CC(=O)OC[C@]12CC[C@H]3[C@@](C)(CC[C@H]4C(C)(C)CCC[C@]34C)[C@@H]1C[C@H](C1=CC(=O)O[C@H]1OC(C)=O)O2 | · | -8% | 9.5µM* | ·
COc1ccc(CN2CCC3C=CCC(C(=O)O)C3C2=O)cc1OC (configuration not stated) | 4% | · | 11% | -4%
O=C(N/N=C/C=C\c1ccco1)c1cccs1 | 18µM* | 6.3µM* | 9% | -12%
Cc1ccccc1N=Nc1ccc(O)c2ncccc12 | 0% | 25µM* | 2% | -3%
Cc1cc(C(=O)N2CCN(S(=O)(=O)c3ccccc3C#N)CC2)c(C)o1 | · | -3% | 24% | ·
COc1cc(OC)c(OC)cc1/C=N/Nc1ncnc2c1[nH]c1ccccc12 | 22µM* | 11% | 4% | -1%
CC1=C(C(=O)Nc2ccccc2)C(c2ccccc2Cl)n2ncc(C(=O)Nc3cccc(C)c3)c2N1 (configuration not stated) | 1% | · | · | ·
CCOC(=O)c1c(C)[nH]c(C)c1S(=O)(=O)N1CCN(c2ccc(Cl)cc2)CC1 | -8% | · | · | ·
Cc1cc(C)c(S(=O)(=O)Nc2cc(SCC(=O)O)c(O)c3ccccc23)cc1C | 16µM* | ? | ? | -9%
O=C(NCc1ccccn1)c1coc(=O)c(Br)c1 | 1% | 14µM* | 0% | -1%
COc1ccc(OC)c(-c2csc(NC(=O)COC(=O)C3CCC3)n2)c1 | · | -7% | -14% | ·
Cc1ccccc1N1C(S)=C(C#N)C(=O)NC1c1ccco1 (configuration not stated) | -27% | ? | 14% | 25µM*
O=C1C(Cl)=C(Nc2ccc(O)cc2)C(=O)c2ccccc21 | -20% | -2% | -3% | -7%
Cc1cc(/C=C2\SC(=S)NC2=O)c(C)n1-c1ccccc1 | -21% | -1% | 0% | -8%
O=S(=O)(O)c1cccc2c(N=Nc3ccc(O)c4ncccc34)cccc12 | ? | · | 24µM* | ·
CN(C)c1ccc(O)c2c1C[C@H]1C[C@H]3[C@H](N(C)C)C(=O)C(C(N)=O)=C(O)[C@@]3(O)C(=O)C1=C2O | · | · | 13µM*! | ·
NS(=O)(=O)c1ccc(-c2ccc(/C=C3\SC(=S)N(C4CCS(=O)(=O)C4)C3=O)o2)cc1 (configuration not stated) | 0% | · | -3% | -1%
Oc1cccc(/C=N/NC(=S)Nc2cccnc2)c1O | -20% | 4µM* | ? | ?
CC(C)(C)c1ccc2c(c1)OC(C(=O)N/N=C\c1ccc(-c3cccc(C(=O)O)c3)o1)CO2 (configuration not stated) | -8% | 16µM* | ? | -1%
CN1CCN(Cc2cc(COCc3ccccc3)c3cccnc3c2O)CC1 | -10% | 14µM* | -1% | -4%
CCOC(=O)Cn1c(=O)n(C2CCCCC2)c2nc(-c3ccc(OCC)cc3)nc(C(N)=O)c21 | 1% | · | · | ·
Cc1ccc(NC(=O)c2cc(-c3ccco3)nc3ccccc23)cc1S(=O)(=O)N1CCOCC1 | -19% | -8% | ? | ?
Cc1c(F)cccc1Cn1cnc2c(cnn2C(C)(C)C)c1=O | · | · | -8% | ·
